Many of the other results were omitted from the sample, so hits are more common in it than they were.
TbPYK inhibitor: T. brucei pyruvate kinase inhibition | Potency, µM (series often up to 76.8 µM), for the others: at the highest dose activity, negative = inhibition, actives largely listed as inhibitors | TbPYK enzyme, Kinase-Glo Plus ATP luminescence, 45 min | Q57TT1 | AID 624173 | hit rate 0.12% among 410,000; also: potency is read from the fitted curve at half-maximal effect; % is scaled to controls: 0 for no effect and ±100 for the full control effect; nearly all actives have a fitted effect of over 50% in size
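Screened from lowest to highest concentration, compounds were pinned into TbPYK/substrate mixtures, and ADP (130 uM final) was added. Plates sat at room temperature for 45 min prior to Kinase-Glo Plus detection by luminescence.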
LmPK inh: blocks Leishmania mexicana pyruvate kinase activity; purified LmPK, Kinase-Glo ATP luminescence, 1 h; Potency, µM (series often up to 57.5 µM), for the others: at the highest dose activity change, negative = inhibition, hits mostly inhibitors; hit rate 0.37% among 290,000; AID 1721; also: potency is read from the fitted curve at half-maximal effect; % is scaled to controls: 0 for no effect and ±100 for the full control effect
Target sequence (Q27686 whole entry, looked up): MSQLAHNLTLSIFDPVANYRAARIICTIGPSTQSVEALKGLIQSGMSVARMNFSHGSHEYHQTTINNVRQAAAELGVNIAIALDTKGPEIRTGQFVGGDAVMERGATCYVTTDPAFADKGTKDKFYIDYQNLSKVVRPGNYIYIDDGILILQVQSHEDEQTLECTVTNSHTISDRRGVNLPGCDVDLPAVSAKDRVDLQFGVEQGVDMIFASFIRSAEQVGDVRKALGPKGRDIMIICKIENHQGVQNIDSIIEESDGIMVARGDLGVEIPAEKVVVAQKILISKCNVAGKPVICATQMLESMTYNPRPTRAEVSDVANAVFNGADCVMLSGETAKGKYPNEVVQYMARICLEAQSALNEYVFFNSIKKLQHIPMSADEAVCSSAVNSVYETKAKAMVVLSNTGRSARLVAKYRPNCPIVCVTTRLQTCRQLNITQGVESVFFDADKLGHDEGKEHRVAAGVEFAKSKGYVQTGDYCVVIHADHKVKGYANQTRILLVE
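qHTS format; LmPK 0.1 nM; substrates PEP 0.5 mM and ADP 0.1 mM. One-hour room-temperature incubation, then coupled luciferase luminescence; 0.5 nM enzyme wells mark activation.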
Shiga inhibitor: blocks Shiga toxin action in Vero cells; hit rate 9.2% among 290,000; Vero cells, Shiga toxin protein synthesis inhibition reporter; inhibition, % at 38.7 µM; in the data active = inhibition mostly above about 28%, no sharp cut-off; inactive = mostly below about 43%; also: 0% is about no effect
FBPA Giardia inh: blocks Giardia fructose-bisphosphate aldolase activity | A8B2U2 | purified Giardia FBPA | Potency, µM (top dose mostly 59.6 µM), for inactives: at the highest dose activity, negative = inhibition, most hits filed as inhibitors | hit rate 0.71% among 290,000 | AID 2451; also: potency is read from the fitted curve at half-maximal effect; % is scaled to controls: 0 for no effect and ±100 for the full control effect; nearly all actives have a fitted effect of over 55% in size
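Giardia FBPA (40 nM reagent) was preincubated 10 min at RT with compound (up to 57.5 uM final), then substrate plus GAPDH/TPI/NAD/arsenate coupling system with diaphorase/resazurin was added; resorufin fluorescence (525/598 nm) was read after 20 min.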
RE007 growth inh: less growth of the S. pombe RE007 Vpr strain. Potency, µM (top dose mostly 92.2 µM), inactives show at the highest dose activity change, negative = less growth, actives largely listed as inhibitors. S. pombe RE007 Vpr strain, BacTiter-Glo ATP luminescence, 24 h. hit rate 0.21% among 360,000. AID 651644; active = well fitted falling curve with a large enough effect; inconclusive = small, poorly fitted or top-dose-only effect; inactive = no such curve, though single readings can be large or run the other way; also: potency is read from the fitted curve at half-maximal effect; % is scaled to controls: 0 for no effect and ±100 for the full control effect; nearly all actives have a fitted effect of over 50% in size
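Fission yeast strain RE007, carrying one chromosomally integrated HIV-1 vpr copy, was seeded at OD 0.01 in PMG+AL medium with 23 nL pinned compound. After 24 h at 30 °C and 99% humidity, viability was read by BacTiter-Glo luminescence.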
Cycloheximide cs: affects cycloheximide protein synthesis inhibition readout, counter-screen; cell reporter, cycloheximide protein synthesis inhibition counterscreen; max response, %; hit rate 12% among 300,000; in the data active = max response mostly above about 13%, no sharp cut-off; inactive = mostly below about 14%; also: read at 38.3 µM for the half of the compounds with a filed dose; 0% is about no effect
The depositor's hits bear a star; ? = inconclusive; . = no result shown; + = active, no number; [ ] = another dose, or the depositor's remark. Unless noted, calls follow the shape of the dose curve; as a rule, active = well fitted curve in the direction sought with a large enough effect; inconclusive = small, poorly fitted or top-dose-only effect, or another doubt; inactive = no such curve, though single readings can be large; an effect the other way counts as inactive or inconclusive.

SMILES	TbPYK inhibitor	LmPK inh	Shiga inhibitor	FBPA Giardia inh	RE007 growth inh	Cycloheximide cs
N#Cc1c2ccc(O)cc2n2ccccc12	-3.2%	-2.5%	26.8	?	3.7%	26.8*
COc1ccc2c(Cl)c(C(=O)NCC3CCCO3)sc2c1Cl (configuration not stated)	.	1.4%	22.7	-7.4%	.	19.9*
COc1ccc(-c2cc(C(=O)OCc3ccccn3)c3ccccc3n2)cc1	-3.6%	-4.2%	9.9	.	-19.6%	27.0*
O=C(c1ccc2c(c1)N(Cc1ccc(Cl)cc1)C(=O)c1ccccc1S2(=O)=O)N1CCCC1	-7.8%	.	.	.	.	.
O=C(Nc1nccs1)c1ccc(COc2c(F)c(F)cc(F)c2F)cc1	-14.4%	0.2%	79.5*	2.5%	4.1%	56.1*
CC(=NCCN1CCCCC1)c1c(O)[nH]c(=O)[nH]c1=O	-5.4%	-0.2%	87.1*	-6.3%	1.6%	20.5
S=c1nccc(-c2ccc(Cl)cc2)[nH]1	-11.0%	-3.1%	2.7	3.1%	4.7%	0.7
CN(C)C(=O)Oc1ccc2ccccc2c1Cl	9.4%	7.2%	29.4	0.8%	-23.2%	30.3*
COc1ccc2[nH]cc(CCN)c2c1	-4.4%	-0.9%	-3.3	-1.1%	-12.8%	-2.4
CC1Cc2cc(S(=O)(=O)CCC(=O)Nc3ccccc3F)ccc2N1C(=O)C1CC1 (configuration not stated)	-10.7%	.	.	.	.	.
CCc1ccc(NC(=O)c2cc(Br)ccc2Br)cc1	.	7.7%	11.6	-3.2%	.	10.6
COc1cccc(Cn2c(=O)n(-c3ccc(C)c(F)c3)c(=O)c3sc4ccccc4c32)c1	0.6%	.	.	.	.	.
COc1cccc(NC(=S)N/N=C2/CCCCc3ccccc32)c1	-2.6%	8.0%	55.4*	-2.7%	1.5%	41.6*
Cc1ccc(/C=C2/NC(=O)N(Cc3ccccc3)C2=O)o1	?	-4.4%	9.0	?	44.7µM*	-0.8
O=C(N/N=C/c1cccc2ccccc12)c1cc(C2CC2)[nH]n1	4.4%	10.2%	74.8*	-5.0%	8.5%	22.0*
Cc1cc(N2CCOCC2)nc2ccc(NC(=S)N3CCN(c4ccccc4)CC3)cc12	-3.4%	-4.9%[11.5 µM]	-6.2	?	-2.3%	-7.7
COCC(C)n1c(C)cc(C(=O)COC(=O)c2n[nH]c3ccccc23)c1C (configuration not stated)	0.7%	-0.8%	129.0*	-2.1%	-0.8%	56.4*
O=C(CSc1nnc(-c2ccc3c(c2)OCO3)o1)Nc1ncc(Cl)cc1Cl	-7.3%	1.1%	31.0*	-0.3%	0.6%	18.7*
Cc1cc(=O)oc2cc3oc(=O)cc(C)c3cc12	1.7%	4.0%	.	-15.0%	1.2%	1.4
CS(=O)(=O)Nc1ccc(C(=O)NCCC2=CCCCC2)cc1	-4.7%	0.9%	143.9*	11.0%	8.3%	55.3*
COc1ccc(-c2nc3sc(CCNC(=O)c4cc(Cl)ccc4OC)c(C)n3n2)cc1	-3.2%	.	.	.	.	.
Fc1cccc(Cc2c(-c3ccco3)nc3ccc(Br)cn23)c1	25.1µM*	.	.	.	-10.0%	.
COC(=O)Cn1ncc2c3ccccc3n(Cc3ccccc3)c2c1=O	-5.1%	0.4%	7.7	-4.4%	-1.0%	-1.0
COc1ccc(C(=O)Nc2cnccn2)cc1[N+](=O)[O-]	3.5%	-5.6%	-6.5	5.6%	13.4%	0.6
CNc1cc(CSc2ccc(Cl)cc2)nc(C)n1	-2.0%	-5.7%	99.0*	2.8%	4.7%	46.6*
COCCNC(=O)C1(C)C=CC2(CCCCC2)N1C(=O)c1ccccc1 (configuration not stated)	6.6%	0.8%	-10.9	-0.6%	6.8%	-2.1
Cc1cc(C)cc(NC(=O)CSc2oc(-c3ccccc3)nc2S(=O)(=O)c2ccccc2)c1	1.2%	.	.	.	.	.
CCCCC/C=C\C/C=C\C=C\[C@@H](O)C/C=C\CCCC(=O)O	.	.	.	3.5%	.	.
COc1ccc(/C=C2\SC(=Nc3ccccc3OC)NC2=O)cc1	4.0%	0.7%	68.5	-0.2%	-21.6%	20.4*
CNC(=O)c1c(NC(=O)c2cc(=O)c3cc(C)c(C)cc3o2)sc2c1CCCC2	-7.7%	.	.	.	.	.

Screening data as filed in PubChem BioAssay.
